This is a sample that favours compounds with a hit; in the whole collection about 15% have one here.
DT40 TDP1 no CPT = qHTS for Inhibitors of human tyrosyl-DNA phosphodiesterase 1 (TDP1): qHTS in cells in absence of CPT. DT40 Tdp1-/- hTDP1 cells, no CPT, ATP luminescence, 48 h. Potency, µM (highest dose often 46.2 µM), inactives show top-dose activity change, negative = growth inhibition, usual class: inhibitors. 420,000 tested, 15% active. AID 686978, 2013; note: nearly all actives have a fitted effect of over 55% in size
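Luminescent ATP content (CellTiter-Glo) served as the growth readout. Knockout chicken DT40 cells expressing human TDP1 were exposed to compounds without camptothecin for a minimum 48 hr at 37 °C.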
Gal4-VP16 FLuc = inhibits Gal4-VP16 luciferase reporter, ROR gamma counter-screen. AID 2546. Potency, µM (doses to about 53.6 µM), for inactives: top-dose activity, negative = inhibition, actives largely listed as inhibitors. Drosophila S2 Gal4-VP16 UAS-luciferase, luminescence, 20 h. 310,000 tested, 3.5% active;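 note: Gal4-VP16 expression switched on by copper sulfate through the metallothionein promoter; nearly all actives have a fitted effect of over 50% in size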
DT40 TDP1 CPT = DT40-hTDP1 cell growth loss with CPT; chicken DT40 Tdp1-/-;hTDP1 cells + 20 nM CPT, ATP luminescence, 48 h; Potency, µM (series often up to 46.2 µM), for the others: at the top dose activity change, negative = growth inhibition, most hits filed as inhibitors; 420,000 tested, 12% active; note: nearly all actives have a fitted effect of over 55% in size
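Cell growth measured by CellTiter-Glo luminescence after a minimum 48 h, 37 C compound exposure with 20 nM CPT in Tdp1-knockout DT40 cells stably expressing hTDP1, seeded 400/well; qHTS titration format.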
12-LOX inh = inhibitors of human 12S-lipoxygenase ALOX12 | Potency, µM (series often up to 108 µM), for the others: at the top dose activity change, negative = inhibition, hits mostly inhibitors | purified 12hLO, xylenol orange hydroperoxide absorbance | AID 1671190 | 580,000 tested, 1.1% active
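Hydroperoxide product was detected by ferrous iron/xylenol orange as the 573 to 405 nm absorbance ratio. Arachidonic acid at 40 uM (final) was turned over for 30 min at room temperature by 150 nM human 12hLO, pH 7.0 Hepes buffer, after 15 min compound preincubation.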
RORgamma inh = blocks mouse ROR gamma transcriptional activity | 310,000 tested, 5.4% active | Potency, µM (series often up to 53.6 µM), for the others: top-dose activity change, negative = inhibition, hits mostly inhibitors | Drosophila S2 Gal4-RORgamma UAS-luciferase reporter, 20 h | P51450; note: nearly all actives have a fitted effect of over 60% in size
Target sequence (P51450 whole entry, looked up, the tested form may be a part): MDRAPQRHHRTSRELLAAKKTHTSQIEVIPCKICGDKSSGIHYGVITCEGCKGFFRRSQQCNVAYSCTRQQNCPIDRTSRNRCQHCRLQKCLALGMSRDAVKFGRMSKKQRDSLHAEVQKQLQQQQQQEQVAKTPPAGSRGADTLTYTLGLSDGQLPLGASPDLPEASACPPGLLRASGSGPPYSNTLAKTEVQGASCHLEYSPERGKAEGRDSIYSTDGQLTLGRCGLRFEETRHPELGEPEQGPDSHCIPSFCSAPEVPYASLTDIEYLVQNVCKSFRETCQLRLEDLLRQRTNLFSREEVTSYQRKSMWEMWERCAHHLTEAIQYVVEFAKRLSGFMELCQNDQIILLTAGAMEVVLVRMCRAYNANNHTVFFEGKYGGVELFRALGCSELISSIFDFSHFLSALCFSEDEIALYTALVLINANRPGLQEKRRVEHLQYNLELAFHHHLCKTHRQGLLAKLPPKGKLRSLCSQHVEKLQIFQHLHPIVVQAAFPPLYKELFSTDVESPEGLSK
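Stably transfected Drosophila Schneider cells are the test system, with ROR gamma fused to Gal4 and luciferase under UAS control; luminescence is read after 20 hr of 700 uM copper sulfate induction at ambient temperature.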
ELG1 DNA repair = ELG1-dependent DNA repair inhibition; HEK293T ELG1-luciferase reporter, luminescence, 16 h; DNA damage induced by 5-fluorouridine; Potency, µM (series often up to 46.1 µM), for inactives: top-dose activity change, negative = inhibition, usual class: inhibitors; 330,000 tested, 2.3% active; note: nearly all actives have a fitted effect of over 55% in size
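Reporter activity after DNA damage by 5-fluorouridine is monitored. Compound-treated cells incubate 16 hr at 37 °C, then ONE-Glo is added for 30 min before luminescence reading.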
Active calls of the source: *; u = inconclusive; x = no result shown; [ ] = another dose, or the depositor's remark. Calls come from the whole dose curve; as a rule, active = well fitted curve in the direction sought with a large enough effect; inconclusive = small, poorly fitted or top-dose-only effect, or another doubt; inactive = no such curve, though single readings can be large; an effect the other way counts as inactive or inconclusive. % is set by controls: 0 for no effect and ±100 for the full control effect; potency is the fitted concentration of half-maximal effect.

SMILES	DT40 TDP1 no CPT	Gal4-VP16 FLuc	DT40 TDP1 CPT	12-LOX inh	RORgamma inh	ELG1 DNA repair
CCOC(=O)N1CCc2c(sc3c2c(=O)n(Cc2ccccc2)c(=O)n3CC(=O)NCCOC)C1	24.3%	-10.2%	-24.2%	-3.9%	-33.5%	-7.0%
O=C(/C=C/c1ccc2c(c1)OCO2)c1ccccn1	18.4µM*	u	23.1µM*	u	u	u
Cc1ccc(CN(Cc2ccco2)C(=S)NCC(=O)NC2CC2)cc1	-0.5%	13.7%	8.0%	u	9.6%	1.0%
N#CC1=C(S)N=C(N)C(c2nc(-c3ccccc3)cs2)C12CCCC2 (stereo not given)	u	-20.5%	u	u	10µM*	0.7%
COC(=O)CN1C(=O)C(O)(CC(=O)c2ccc(Cl)cc2)c2ccccc21 (stereo not given)	u	-18.3%	u	12.8%	-0.3%	-1.5%
N#Cc1cc(Oc2cccc3cccnc23)c(-n2nnc3ccccc32)cc1C#N	7.94µM*	6.31µM*	7.08µM*	u	u	u
Cc1occc1C(=O)N/N=C/c1ccc(Cl)c([N+](=O)[O-])c1	u	-12.5%	u	18.3%	-12.2%	u
COC(=O)CSc1nnc(-c2sc3cc(OC)ccc3c2Cl)n1C	-0.9%	-2.4%	-2.6%	9.3%	11.2µM*	-24.2%
CC(C)OCCCNC(=O)c1cc(=O)[nH]c2ccccc12	x	x	x	17.8%	x	x
CCN(CC)S(=O)(=O)c1cc(NC(=O)C2CCN(c3ncnc4sc(C)c(C)c34)CC2)ccc1Cl	20.6µM*	x	14.6µM*	1.3%	x	u
Cc1cccc(NC(=O)CSc2nc3ccc(NC(=O)COc4ccccc4F)cc3s2)c1	6.51µM*	x	16.4µM*	0.0%	x	x
CCN(C(=O)c1cc2cc(Br)ccc2oc1=O)C1CCCCC1	x	x	x	-6.8%	x	x
COc1ccc(/C=N\NC(=O)c2ccccc2Cl)cc1COc1c(F)c(F)c(F)c(F)c1F	-5.6%	15.3%	14.3%	9.9%	-36.6%	-15.1%
Cc1cccc(NC(=O)Nc2cccc(C)n2)n1	-3.2%	26.7%	3.7%	0.0%	u	u
CCc1cccc(NC(=O)C2CCN(S(=O)(=O)c3cccc(-c4noc(C)n4)c3)CC2)c1	20.6µM*	x	u	-17.1%	x	x
N#Cc1ccccc1OCCN1C(=O)c2ccccc2C1=O	u	-1.1%	-0.2%	0.0%	u	u
COc1cccc(-c2nc(N3CCCCC3)ncc2C(=O)O)c1	x	x	x	11.0%	x	x
CCc1ccccc1NC(=O)N1CCN(c2ccc(=O)n(-c3ccc(C)cc3)n2)CC1	x	x	x	-0.9%	x	x
CN1c2cc(C(=O)N3CCc4ccccc4C3)ccc2C(=O)N2CCCCC21 (stereo not given)	x	x	x	-0.5%	x	x
Cc1ccc(NC(=O)CSc2nc3ccccc3c(=O)n2CCn2cc(Cl)cn2)cc1	x	x	x	5.2%	x	x
COc1ccc2c(c1)c1c(c(=O)n(-c3ccccc3C)c(=O)n1Cc1ccccc1C)n2C	-11.3%	x	0.9%	0.0%	x	x
c1ccc(CNc2ccc3ccccc3n2)nc1	-22.5%	u	-21.0%	-10.0%[57.4 µM]	10µM*	u
CCOc1ccccc1NC(=O)Cc1c[nH]c2ccccc12	x	x	x	-24.5%	x	x
COc1ccc(OCC(=O)Nc2ccc(O)c(-c3nc4ccccc4s3)c2)cc1	u	x	0.82µM*	-27.1%	x	x
COc1ccccc1CNC(=O)c1cc(C)nc2ccccc12	u	8.3%	-29.7%	-1.2%	52.7%	0.0%
SMILES	DT40 TDP1 no CPT	Gal4-VP16 FLuc	DT40 TDP1 CPT	12-LOX inh	RORgamma inh	ELG1 DNA repair
O=C(NCCN1CCCC1)c1cnc2c(c1)N(C(=O)Cc1cccc(C(F)(F)F)c1)CCC2	x	x	x	21.9%	x	x
CC(=O)Nc1cc(-c2ccc(CO)cc2)cn2c(-c3cccc(C(F)(F)F)c3)cnc12	23.1µM*	x	18.4µM*	u	x	x
COC(=O)c1cc(C(=O)N2CCN(c3cccc(C)c3C)CC2)cc([N+](=O)[O-])c1	2.59µM*	-5.9%	5.8µM*	1.5%	-1.0%	u
Cc1ncsc1C(=O)NC(C)c1ccc(F)cc1 (stereo not given)	x	x	x	38.8%	x	x
CC(O)CNC(=O)C(=O)Nc1sc2c(c1C#N)CC(C)(C)OC2 (stereo not given)	x	x	x	60.1%	x	x
COCCC(=O)N1CCC(n2c(C)cnc2C2CC2)CC1	x	x	x	-4.4%	x	x
CC(C)(C)C(=O)NCC1CCN(Cc2nc(-c3ccccc3)no2)C1 (stereo not given)	x	x	x	22.2%	x	x
O=c1cc(-c2ccc(O)cc2)oc2cccc(O)c12	29.9µM*	1.3%	29.9µM*	x	33.1%	x
O=C1CC(c2ccccc2O)Cc2nc(N3CCN(c4cccc(Cl)c4)CC3)ncc21 (stereo not given)	x	x	x	-21.4%	x	x
Cc1ccc2nc(N3C(=O)C(O)=C(C(=O)c4ccc(C)o4)C3c3ccc(O)cc3)sc2c1 (stereo not given)	20.5%	x	2.2%	28.2µM*	x	u
Cc1cccc(/C=N/Nc2nncc3ccccc23)c1	u	20µM*	-2.7%	7.9%	2.51µM*	u
CCC(=O)N1CCN(c2ccc(Cl)cc2NC(=S)NC(=O)c2ccco2)CC1	u	x	u	389.5%	x	x
COc1ccc(/C=C2/SC(=O)NC2=O)cc1	-25.8%	-10.3%	u	-22.1%	-6.0%	u
CCOC(=O)C1=C(Nc2ccc(OC)cc2)C(N)=NC1=N	1.3µM*	x	3.66µM*	1.3%	x	x
COc1ccccc1/C=C1\Oc2cc(OS(=O)(=O)c3ccccc3)ccc2C1=O	x	x	x	-20.5%	x	x
O=c1c(-c2ccccc2)coc2cc(OCc3cccc4ccccc34)ccc12	x	x	x	-1.3%	x	x
COc1ccccc1NC(=O)COc1ccccc1C(=O)c1cnn(-c2ccccc2)c1	23.1µM*	-5.3%	20.6µM*	-9.0%	u	-0.4%

From PubChem BioAssay
